Source: PubChem (SRMLSC)
Spn DPM-DC inh = blocks S. pneumoniae diphosphomevalonate decarboxylase; hit rate 0.49% among 65,000; purified DPM-DC, PK/LDH coupled NADH fluorescence; calls only at 10 µM; AID 556;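 active = the 320 compounds with the highest percent inhibition in the single-dose primary screen, excluding strongly autofluorescent ones, cut at about 32% in these data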;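 note: kinetic rate of NADH fluorescence loss reporting ADP formed by the decarboxylase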
Spn MK inh = S. pneumoniae mevalonate kinase inhibition; inhibition, % at 10 µM; purified MK, PK/LDH-coupled NADH absorbance 340 nm; hit rate 0.48% among 65,000; AID 555;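 active = ranked among the strongest by inhibition in the single 10 µM screen, a fixed top-ranked set picked for dose follow-up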
A340 absorber = compound absorbs light at 340 nm. compound absorbance at 340 nm, fold over control. fold change at 10 µM. 65,000 tested, under 10 active;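 active = at 10 µM dose, initial 340 nm absorbance at least 2 fold that of control wells; inactive = change under 2 fold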;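 note: initial absorbance extrapolated from kinetic A340 decline of NADH oxidation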
Spn PMK inh = blocks S. pneumoniae phosphomevalonate kinase | purified PMK, PK/LDH-coupled NADH absorbance 340 nm | inhibition, % at 10 µM | hit rate 0.49% among 65,000 | AID 539;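 active = top-ranked compounds by inhibition in the single 10 µM screen, taking a fixed number of the strongest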;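 note: 0% = full reaction with DMSO carrier and 100% = background rate without enzyme reaction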
NADH coupling = blocks coupling enzymes of NAD/NADH assays; coupled PK/LDH NADH assays, four targets; IC50, µM (top dose mostly 10 µM), inactives show at the top dose inhibition; hit rate 0.02% among 65,000;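 active = single-dose screening hits from any of four coupled enzyme assays that gave an IC50 when retested across doses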;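 note: the DPM-DC format reads NADH fluorescence rather than 340 nm absorbance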
Autofluor 339 = intrinsic fluorescence of library compounds, ex339/em460 – biochemical, MLSMR library, data from DPM-DC assay, artefact control, profiling panel; hit rate 5.5% among 65,000; compound autofluorescence, ex339/em460 nm, NADH buffer; stronger effect = higher value; 1 = no-compound wells, NADH background; fluorescence fold increase at 10 µM;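 active = at 10 µM, mean starting fluorescence two-fold or more over control wells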;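 note: signal is the first read of a kinetic run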
The depositor's hits bear a star; i = inactive; / = no result shown; + = active, no number. Rows were chosen to be rich in hits. Some 6.8% of all compounds tested hit in one or more screens of this group.

SMILES | Spn DPM-DC inh | Spn MK inh | A340 absorber | Spn PMK inh | NADH coupling | Autofluor 339
Cc1cc(N2CCN(C(=O)c3ccco3)CC2)n2ncnc2n1 | i | 42* | 1 | 18 | 20% | 1.1
O=S(=O)(c1ccc(-c2cn3ccccc3n2)cc1)N1CCOCC1 | / | 10 | 1.1 | 0 | 5% | 2.2*
C/C=C(\C)CN1CCN(c2cc(C)ccc2C)CC1 | i | 36 | 1.1 | 0 | 12% | 1.1
CC1(C)Cc2c(sc3nn[nH]c(=O)c23)CO1 | i | 11 | 1.1 | 10 | 7% | 1.1
CCCCOc1ccc(-c2nnc(-c3ccncc3)o2)cc1 | i | 10 | 1 | 15 | 14% | 3*
O=C(Nc1ccc(N2CCOCC2)c(Cl)c1)C1CCCCC1 | i | 8 | 1 | 11 | 7% | 1.1
COCCN1C=C(C(=O)OC)C(c2cc3c(cc2Br)OCO3)C(C(=O)OC)=C1 | i | 2 | 1 | 0 | 4% | 1.5
Cc1ccc(-c2cc(C(=O)N3CCN(c4ncccn4)CC3)c3ccccc3n2)cc1 | i | 0 | 1.1 | 17 | 6% | 1.3
C=CCn1c(SCc2nc3ccccc3nc2C)nnc1-c1ccoc1C | i | 15 | 1 | 23 | 13% | 1.1
CCOc1ccc(-c2nnc(-c3ccncc3)o2)cc1 | + | 14 | 1 | 8 | 20% | 2*
Cc1cc(N)n2nc(-c3ccccc3)cc2n1 | i | 3 | 1 | 9 | 5% | 1.6
COc1cc(OC)cc(C(=O)N2CCN(C(=O)c3cccc(F)c3)CC2)c1 | i | 9 | 1 | 8 | 6% | 1.1
CCOC(=O)C1=C(c2ccccc2)NC(SCC(=O)Nc2ccccc2C)=C(C#N)C1c1ccco1 (stereo not given) | i | 1 | 1 | 8 | 3% | 1.1
COc1ccc(CNC(=O)c2cnc3scc(C)n3c2=O)cc1 | / | 5 | 1.2 | 13 | 9% | 2.1*
CC1(C)CC(=O)C2=C(C1)Nc1ccccc1N=C2 | i | 1 | 1 | 14 | 5% | 1.9
CCCCN(C)C(=O)CCCCn1c(=O)[nH]c2cc(OCC)c(OCC)cc2c1=O | i | 4 | 1 | 9 | 4% | 2.2*
O=C(NCc1cccnc1)c1ccc2c(=O)n(CCCN3CCCC3=O)c(=S)[nH]c2c1 | + | 6 | 1.1 | 13 | 24% | 0.47
O=C(O)CSCCC(=O)Nc1ccc(F)cc1 | i | 10 | 0.99 | 23 | 11% | 1
COc1ccc2nc(-c3ccccc3)[nH]c2c1 | / | 6 | 1.1 | 1 | 4% | 2.3*
Nc1nc2c(s1)CCc1c-2cnn1-c1ccccc1 | + | 0 | 0.95 | 5 | 21µM* | 0.86
Cc1cc(N2CCN(C(=O)c3ccco3)CC2)n2nc(C)c(-c3ccccc3)c2n1 | i | 11 | 1.1 | 11 | 7% | 1.4
c1ccc(CCNc2nc3ccccc3n3nnnc23)cc1 | i | 0 | 1.1 | 13 | 7% | 2.6*
Nc1ccc[n+](Cc2ccccn2)c1 | i | 4 | 1.1 | 20 | 8% | 2.1*
O=C(Nc1ccc(F)cc1F)c1cc2ncc(Br)cn2n1 | i | 6 | 1 | 2 | 5% | 1.1
Cc1cc2nc(NC3=NCN(Cc4cccnc4)CN3)nc(C)c2cc1C | i | 7 | 1 | 9 | 5% | 1.1
SMILES | Spn DPM-DC inh | Spn MK inh | A340 absorber | Spn PMK inh | NADH coupling | Autofluor 339
COC(=O)C1=C(C)NC2=C(C(=O)CCC2)C1c1ccccn1 (stereo not given) | / | 4 | 1.1 | 5 | 5% | 2.1*
COCCCNC(=O)CCCn1c(=O)[nH]c2ccccc2c1=O | i | 2 | 0.99 | 13 | 5% | 1.1
COc1cc(OC)c(N2CC34C=CC(O3)C(C(=O)O)C4C2=O)cc1Cl (stereo not given) | i | 8 | 1 | 0 | 3% | 1.1
CCOC(=O)C1CCN(Cc2ccc(O)c(OC)c2)CC1 | i | 34 | 1.1 | 0 | 11% | 1
CCOCCCn1cnc2c(c1=O)c1nc3ccccc3nc1n2-c1ccccc1 | i | 8 | 1.1 | 13 | 11% | 3*
COc1ccc(-c2nc(C#N)c(NCCCN(C)C)o2)cc1OC | / | 33 | 1 | 16 | 8% | 3.1*
CCOc1nc(-c2ccccc2)ccc1-c1noc(-c2ccncc2)n1 | / | 0 | 1 | 15 | 8% | 3.3*
CCOC(=O)C1CCN(c2c(N3CCN(Cc4ccccc4)CC3)c(=O)c2=O)CC1 | i | 6 | 1.1 | 6 | 4% | 1.1
COCCCn1c2nc3ccccc3nc2c2c(=O)n(-c3ccccc3OC)c(C)nc21 | i | 8 | 1 | 6 | 11% | 1.9
CCOC(=O)c1cccc(NC(=O)CS(=O)(=O)Cc2nc(-c3cccc(OC)c3)oc2C)c1 | i | 2 | 0.98 | 9 | 2% | 0.99
C=CCn1c(N)c(C(=O)OC(C)CC)c2nc3ccccc3nc21 (stereo not given) | / | 0 | 1.1 | 16 | 8% | 2.1*
Cc1ccc(S(=O)(=O)c2c(N)n(CCN3CCOCC3)c3nc4ccccc4nc23)cc1C | / | 8 | 1.1 | 16 | 12% | 4.9*
Cc1cc(-c2nn3c(C)nnc3s2)ccc1NC(=O)C(C)(C)C | i | 10 | 0.99 | 12 | 7% | 1.1
Cc1ccc(OCCN2C(=O)OC(C)(C)C2(C)O)cc1 (stereo not given) | i | 4 | 0.98 | 13 | 6% | 1.1
CC(=O)Nc1c(OC(C)=O)ccc2c(C)cc(=O)oc12 | / | 4 | 0.98 | 11 | 8% | 5.1*
O=C(Nc1sc2c(c1C(=O)NC1CCCCC1)CCC2)c1ccco1 | / | 12 | 1.1 | 9 | 11% | 3.6*
c1ccc(-c2oc3ncnc(NCCCn4ccnc4)c3c2-c2ccccc2)cc1 | / | 0 | 1.1 | 16 | 8% | 3.7*
O=C(NCc1cn2ccccc2n1)c1ccccc1 | i | 52* | 0.99 | 12 | 21% | 1
Cc1cc(C(=O)OCC(=O)Nc2ccc(F)cc2F)c(C)o1 | i | 0 | 1 | 19 | 6% | 1.1
CCN(CC)CCN(Cc1cc2cc(C)ccc2[nH]c1=O)C(=O)Nc1ccccc1OC | i | 5 | 1 | 11 | 6% | 1.2
Cc1cc(N2CCCCC2)n2ncc(-c3ccc(Cl)cc3)c2n1 | / | 16 | 1 | 3 | 10% | 3.7*
CN(C(=O)NC(=O)C1=C(N2CCOCC2)/C(=C/c2ccccc2)CC1)S(C)(=O)=O | i | 7 | 1.1 | 3 | 9% | 2.9*
COc1ccc(OC)c(C(=O)c2coc3ccc(O)cc23)c1 | i | 0 | 1 | 0 | 0% | 1.1
CCOc1ccc(-c2nc(C#N)c(NC3CC3)o2)cc1 | / | 13 | 1 | 17 | 15% | 3.8*
CCN(CC)c1ccc(/C=N/n2c(=S)[nH]nc(C)c2=O)cc1 | + | 4 | 1.2 | 0 | 39µM* | 1.1
COc1ccc(-c2cc(C(=O)Nc3cc(C)n(Cc4ccc(Cl)cc4)n3)no2)cc1OC | i | 0 | 1.1 | 16 | 11% | 2.2*
